# Measurements reported in PubChem BioAssay AID686971 (National Center for Advancing Translational Sciences (NCATS), 2013).
# About 7,500 (2.1%) of roughly 360,000 compounds were called active. Inconclusive results (about 8%) are left out. Only a selection was taken, and actives are over-represented in it overall. Unmarked numbers belong to inactive results. The call rests on the fitted dose curve; in most records, active means well fitted cell-killing curve with a large enough effect; inconclusive means small, poorly fitted or top-dose-only effect, or effect the other way, or another doubt; inactive means no such curve, though single readings can be large or run the other way.
# Assay: qHTS for induction of synthetic lethality in tumor cells producing 2HG: qHTS for the HT-1080-IDH1KD cell line;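 on activity, negative = toxicity: 0% = DMSO wells and -100% = cell-free medium wells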
# Conditions: HT-1080 IDH1 knockdown viability, ATP luminescence, 48 h; series mostly up to 46.1 µM; activity, negative = toxicity: at the top concentration
# Method in brief: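 IDH1KD HT-1080 cells, 750/well, RPMI + 5% FBS; compound pinned after 2 h settling; 48 h, 37 °C; CellTiter-Glo luminescence; % activity normalised to DMSO and no-cell wells; curves fitted, classed by r2 and efficacy.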
# Potency means the concentration at half of the fitted maximal effect.
Structure (SMILES),"activity, negative = toxicity",Potency
COc1cc(OC)c2c(-c3cccc(-c4cccc(N)c4)c3)cc(=O)oc2c1,,5.17 µM (active)
CCCCNC(=O)OC1CC2CC1[C@H]1CCCCN1C2=O (stereo partly specified),,25.9 µM (active)
CCCNC(=O)c1cc(C2CCCCN2S(=O)(=O)c2cn(C)cn2)on1 (stereo unspecified),0%,
CC1(C(=O)O)CCN1C(=O)/C=C/c1ccccc1 (stereo unspecified),-1.28%,
Cc1ccc([C@H]2N[C@]3(CCCN(CC4CCCCC4)C3=O)[C@H]3C(=O)N(Cc4ccccc4)C(=O)[C@@H]23)cc1,4.94%,
COc1ccc(N)cc1NC(=O)CN1CCOCC1,1.47%,
OC[C@@H]1CN(Cc2ccc3c(c2)OCO3)C[C@H](n2cnc3c(NCc4ccco4)ncnc32)O1,4.42%,
Cc1cccnc1NC(=O)c1cccc(S(=O)(=O)N2CCN(c3ccc(F)cc3)CC2)c1,,29.1 µM (active)
CCc1nc2c(OCc3ccc(Cl)cc3Cl)cccn2c1N(C)C(=O)C(C)C,,16.4 µM (active)
COC(=O)C[C@H]1C[C@@H]2c3cc(N(C)C)ccc3O[C@@H]2[C@H](CO)O1,8.05%,
N#Cc1c(NC(=O)CCCl)sc2c1CCCCC2,,23.1 µM (active)
C[C@H]1CN([C@@H](C)CO)C(=O)CCCn2cc(nn2)CO[C@@H]1CN(C)S(=O)(=O)c1ccc(-c2ccccc2)cc1,3.42%,
COc1cccc(-c2cc(NC(C)=O)c3ncc(-c4cccc(C(C)=O)c4)n3c2)c1,-20.1%,
CC(C)c1ccc(NC(=O)[C@@H](NC(=O)N2CC(=O)Nc3ccccc32)C(C)C)cc1,,13 µM (active)
Cc1nc2ccccn2c(=O)c1NC(=O)c1ccc(Br)o1,8.09%,
Cc1c(CN2CCC(CO)(CCOc3ccccc3)CC2)[nH]c2ccc(Cl)cc12,,23.1 µM (active)
O=C(NCc1ccccn1)[C@@H]1CCCN1C(=O)[C@@H]1CCCN1C(=O)c1ccccc1,0.107%,
CCCCN1C(=O)C(CC(=O)NC(c2ccccc2)c2ccccc2)CC(C(=O)N2CCOCC2)=C1C (stereo unspecified),0.317%,
Cc1ccc(C(=O)OCC(=O)NC2CCCCCCC2)cc1C,14.4%,
O=C(CSc1nnc(-c2ccccn2)n1-c1ccccc1)Nc1ccc2c(c1)OCO2,,23.1 µM (active)
Cc1ccc(-c2c(N)nc3ncccn23)cc1,9.85%,
CC(C)(C)NC(=O)NC(=O)COC(=O)Cc1ccc(Cl)cc1Cl,-14.2%,
O=C(NCc1cccnc1)c1ccc2nc([C@@H]3O[C@H](CO)[C@H](O)[C@H](O)[C@H]3O)[nH]c2c1,15.5%,
CCCCCCCN=C(C)c1ccccc1O,13.1%,

Structure (SMILES),"activity, negative = toxicity",Potency
CCN(CC)C(=O)C(C)N1c2cccc3cccc(c23)S1(=O)=O (stereo unspecified),0.219%,
COc1ccc(Br)c(Cn2c(C)c(C(=O)NCc3cccs3)sc2=O)c1,0.492%,
CCCCN1CC(C)(C)[C@H](CC(=O)Nc2ccc(Br)cc2)C1=O,8.88%,
O=S1(=O)CC(N2CCN(CCO)CC2)CN1Cc1cn(Cc2ccc(Cl)cc2)nn1 (stereo unspecified),6.6%,
O=C(c1cccc([N+](=O)[O-])c1)N1CCN(Cc2ccccc2)CC1,15.1%,
CC[C@]1(O)CC2CN(CCc3c([nH]c4ccccc34)[C@@](C(=O)OC)(c3cc4c(cc3OC)N(C=O)[C@H]3[C@@](O)(C(=O)OC)[C@H](OC(C)=O)[C@]5(CC)C=CCN6CC[C@]43[C@@H]65)C2)C1 (stereo partly specified),,0.184 µM (active)
COc1ccc(CN(C)C(=O)CC(c2ccccc2)c2ccccc2)cc1,-14.7%,
Cc1cccc(NC(=O)COC(=O)c2ccccc2OCc2cccc(Br)c2)c1,9.94%,
Nc1cc(=O)c2[nH]cnc2[nH]1,-25.5%,
COC(=O)Nc1nc2ccc(Sc3ccccc3)cc2[nH]1,,0.82 µM (active)
CN(C)C(=O)c1cccc(-c2cnc3c(NC=O)cc(-c4ccc(C(=O)N5CCOCC5)cc4)cn23)c1,-13.6%,
COc1ccc(/C=N/Nc2ncnc3sc4c(c23)CCCC4)cc1O,,20.6 µM (active)
COc1cc(OC)cc(C2=Cc3ccccc3C(CC(=O)c3ccco3)N2c2ccc(-c3cnc(OC)nc3)cc2)c1 (stereo unspecified),-0.402%,
O=C(/C=C/c1ccc([N+](=O)[O-])o1)NNC(=O)c1ccc(F)cc1,,2.59 µM (active)
CCN(CC)C(=O)C1=C(C)N(Cc2ccc(F)cc2)C(=O)C(CC(=O)NCc2cccc3ccccc23)C1 (stereo unspecified),-2.6%,
COc1ccc(NC(=O)CN(C)C(=O)c2cc(C)oc2C)cc1,-0.701%,
CCCCCn1c(SCCC(C)C)nc2c1c(=O)[nH]c(=O)n2C,,20.6 µM (active)
C/C(=N\NC(=S)NCc1ccccc1)c1ccc(Cl)cc1,-0.853%,
CC(=O)c1ccc(Nc2nc(C(N)c3ccccc3Cl)cs2)cc1 (stereo unspecified),-21.8%,
O=c1[nH]c2ccccc2n1C1CCN(CCOc2ccccc2)CC1,-17.5%,
COC(=O)C1(C(=O)OC)C[C@H](c2ccccc2)N(Cc2ccccc2OC)[C@@H]1c1ccccc1,-10.5%,
Oc1ccc(Br)cc1/C=N/Nc1ccccn1,,6.51 µM (active)
Cc1ccccc1NC(=O)Cc1nc(COC(=O)C(C)(C)Oc2ccc(Cl)cc2)cs1,2.59%,
CC(=O)Nc1cc(-c2cccc(CO)c2)cn2c(-c3cccc(C(F)(F)F)c3)cnc12,5.47%,

Structure (SMILES),"activity, negative = toxicity",Potency
Cc1ccc(Cn2c(C)c(C(=O)NCc3ccccc3C(F)(F)F)sc2=O)cc1,5.39%,
CN(C)CCNC(=O)Nc1cccc(Cl)c1Cl,-6.77%,
COc1cccc(-c2cc3nc(NCc4ccccc4OC)n(C)c(=O)c3s2)c1,-4.35%,
COc1cccc(/C=N/Nc2ncc(C(F)(F)F)cc2Cl)c1O,,9.2 µM (active)
CCCC(=O)N1CCC1(C)C(=O)Nc1ccc(-n2cncn2)cc1 (stereo unspecified),0.229%,
CSc1ncnc2c1ncn2CCCNCc1cccs1,-0.667%,
Cc1ccc([C@H]2C[C@H](O)[C@@H](n3cc(COC(=O)c4ccccc4)nn3)CN2CC2CCCCC2)cc1,3.18%,
Cc1ccc(CCNC(=O)CN2C(=O)CSc3ccc(S(=O)(=O)N4CCOCC4)cc32)cc1,0.335%,
CC1(C(=O)NCc2ccccc2)CN(S(C)(=O)=O)CC(=O)N1CC(F)(F)F (stereo unspecified),19.5%,
O=C(Nc1cccc2cccnc12)c1ccc2sc([C@H]3C[C@H](O)[C@@H](CO)O3)nc2c1,-23.2%,
Cc1ccc(S(=O)(=O)N2C[C@@H](C)[C@]3(C2)[C@H](O)[C@H](OC(=O)NCc2ccccc2)C[C@H]2C(=O)N(c4ccccc4)C(=O)[C@H]23)cc1,-0.522%,
COc1ccc(-c2cnc3c(c2)C(=O)N([C@H](C)CO)C[C@@H](C)[C@H](CN(C)Cc2ccccc2)O3)cc1,-1.8%,
Cc1cc(S(=O)(=O)Nc2ccc(C(=O)NCC(c3ccco3)N3CCCC3)cc2)ccc1F (stereo unspecified),-2.76%,
CCOC1=C2CN(S(=O)(=O)c3ccc(C)cc3)[C@H](c3cccs3)C[C@H]2[C@H]2C(=O)N(c3ccccc3)C(=O)[C@H]2C1,9.74%,
NC(=S)NN=Cc1ccc(OC(=O)COc2cc(Cl)c(Cl)cc2Cl)cn1,,7.31 µM (active)
NC(=O)N1CCCC1C(=O)Nc1ccc(Cl)c(Cl)c1 (stereo unspecified),5.56%,
COc1ccc(S(=O)(=O)N(C)C[C@H]2OCc3cnnn3CCCC(=O)N([C@H](C)CO)C[C@H]2C)cc1,-3.99%,
COC(=O)c1ccc2nc(C3CCCCC3)c(Cc3cccc(F)c3)n2c1,-10.3%,
CCOc1ccc(C2C(C(=O)NC)=C(C)Nc3nc4ccccc4n32)cc1OC (stereo unspecified),8.97%,
CC(=O)NN1C(=O)c2ccccc2NC1c1ccccc1 (stereo unspecified),5.4%,
Cc1noc(C)c1NC(=O)N(C)C[C@@H]1Oc2cc(Br)ccc2S(=O)(=O)N([C@@H](C)CO)C[C@H]1C,0.461%,
CC1(C(=O)NS(=O)(=O)c2ccccc2)CCN1C(=O)Cc1ccc(-c2ccccc2)cc1 (stereo unspecified),13%,
COc1ccc(CN2C(=O)C(CC(=O)NCCCCc3ccccc3)CC(C(=O)N3CCOCC3)=C2C)cc1 (stereo unspecified),8.09%,
CCOc1cc(/C=N/n2cnnc2)c(Br)cc1O,-5.67%,

Structure (SMILES),"activity, negative = toxicity",Potency
CC1(C(=O)NS(=O)(=O)c2cccc(OC(F)F)c2)CCN1C(=O)C1CC1 (stereo unspecified),4.44%,
O=C(O)C(c1ccccc1)N1C(=O)/C(=C\c2ccc(-c3cccc(Cl)c3)o2)SC1=S (stereo unspecified),5.09%,
COc1ccc(OC)c(CN2C(=O)CCC2(C)c2nnnn2Cc2ccccc2)c1 (stereo unspecified),9.52%,
Cc1cccc(N(CC(=O)N2CCCC2)S(C)(=O)=O)c1C,0.0682%,
Nc1nc2c(Br)ccc(Br)c2cc1C(=O)NCCc1ccccc1,-12.4%,
O=[N+]([O-])c1ccc(N=Cc2c(O)ccc3ccccc23)cc1,,9.2 µM (active)
CC1(C(=O)NS(=O)(=O)c2cccs2)CCN1C(=O)Cc1ccc(-c2ccccc2)cc1 (stereo unspecified),0.115%,
CCCCN(CCCC)CC(O)Cn1c2ccccc2c(=O)c2ccccc21 (stereo unspecified),0.0158%,
CC1(C(=O)NCc2ccc(F)c(F)c2)Cc2c(-c3ccc4c(c3)OCO4)ccnc2O1 (stereo unspecified),,4.61 µM (active)
COc1ccccc1Cc1c(-c2ccc(Cl)cc2)nc2ccc(Cl)cn12,-22.2%,
CN(C)C1CN(Cc2cn(Cc3ccccc3)nn2)S(=O)(=O)C1 (stereo unspecified),8.37%,
Cc1cccc(-c2cnc(C(O)c3ccc4ccccc4c3)[nH]2)c1 (stereo unspecified),-20.1%,
COCCSc1nnc(NC(=O)CCS(=O)(=O)Cc2ccccc2)s1,-2.55%,
COc1ccc([C@H]2N[C@]3(CCCN(CC4CCCCC4)C3=O)[C@H]3C(=O)N(C)C(=O)[C@@H]23)cc1,12%,
COc1ccc2c(c1)C(C)=CC(C)(C)N2C(=O)Nc1ccccc1,6.01%,
Cc1ccccc1OS(=O)(=O)c1cccc([N+](=O)[O-])c1,8.36%,
CCOC(=O)c1c(C)nc2c(c1C)c(=O)oc1ccccc12,13.5%,
COc1ccc(C2=NN(c3ccccc3)C(c3cccs3)C2)cc1 (stereo unspecified),-0.443%,
CSc1ccccc1-c1nnc(-c2ccc(Cl)cc2)o1,-1.6% [at 9.24 µM],
CCc1ccc([C@@H]2CC(=O)[C@@H]3CN(S(=O)(=O)c4ccc(C)cc4)[C@H](c4ccc(Cl)cc4)C[C@@H]3N2S(=O)(=O)c2ccc(C)cc2)cc1,23.1%,
COc1ccc2c(c1)c(=Cc1ccc(N(C)C)cc1)c1cc(-c3ccccc3)[n+](C)n12,,5.17 µM (active)
CCC(C)C(=O)Nc1ccccc1N1CCN(c2ccc(F)cc2)CC1 (stereo unspecified),-20.9%,
O=C(COc1ccc(Br)cc1F)NC1CCN(Cc2ccccc2)CC1,-5.88%,
CC(C)C[C@@H]1Cc2[nH][nH]c(=O)c2[C@H](CCc2ccccc2)O1,-20%,
